Test results: publication PMC5540273 (PLoS ONE, 2017)
Several values for one entry are separate records, joined by “and”; a condition that tells them apart may be missing. Equal values may be shown once. Read-outs that look alike come from different tables or passages of the source.

Assays:
[1] = system: MAP3K3; details: concentration: 1 μM, replicates: in singlicate, n = 1
[2] = system: MAP3K4; details: concentration: 1 μM, replicates: in singlicate, n = 1
[3] = system: MAP4K2; details: concentration: 1 μM, replicates: in singlicate, n = 1
[4] = system: MAP4K3; details: concentration: 1 μM, replicates: in singlicate, n = 1
[5] = system: MAP4K4; details: concentration: 1 μM, replicates: in singlicate; n = 1
[6] = system: MAP4K5; details: concentration: 1 μM, replicates: in singlicate; n = 1
[7] = system: MAPKAPK2; details: concentration: 1 μM, replicates: in singlicate, n = 1
[8] = system: MAPKAPK5; details: concentration: 1 μM, replicates: in singlicate, n = 1
[9] = system: MARK1; details: concentration: 1 μM, replicates: in singlicate; n = 1
[10] = system: MARK2; details: concentration: 1 μM, replicates: in singlicate, n = 1
[11] = system: MARK3; details: concentration: 1 μM, replicates: in singlicate; n = 1
[12] = system: MARK4; details: concentration: 1 μM, replicates: in singlicate, n = 1
[13] = system: MAST1; details: concentration: 1 μM, replicates: in singlicate, n = 1
[14] = system: T1, MEK1; details: concentration: 1 μM, replicates: in singlicate, n = 1
T1 construct: gene MAP2K1

[15] = system: T2, MEK2; details: concentration: 1 μM, replicates: in singlicate, n = 1
T2 construct: gene MAP2K2

[16] = system: T3, MEK3; details: concentration: 1 μM, replicates: in singlicate, n = 1
T3 construct: gene MAP2K3

[17] = system: T4, MEK4; details: concentration: 1 μM, replicates: in singlicate, n = 1
T4 construct: gene MAP2K4

[18] = system: T5, MEK5; details: concentration: 1 μM, replicates: in singlicate, n = 1
T5 construct: gene MAP2K5

[19] = system: T6, MEK6; details: concentration: 1 μM, replicates: in singlicate; n = 1
T6 construct: gene MAP2K6

[20] = system: MELK; details: concentration: 1 μM, replicates: in singlicate, n = 1
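Further: KINOMEscan kinase panel screen.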

## CN1c2ccc(-c3ccc(C(=O)NCCO)cc3)cc2-c2[nH]ncc2S1(=O)=O
[1]
  %Inh: 40%
[2]
  %Inh: 0%
[3]
  %Inh: 26%
[4]
  %Inh: 11%
[5]
  %Inh: 27%
[6]
  %Inh: 25%
[7]
  %Inh: 0%
[8]
  %Inh: 0%
[9]
  %Inh: 38%
[10]
  %Inh: 24%
[11]
  %Inh: 0%
[12]
  %Inh: 35%
[13]
  %Inh: 0%
[14]
  %Inh: 0%
[15]
  %Inh: 27%
[16]
  %Inh: 25%
[17]
  %Inh: 0%
[18]
  %Inh: 68%
[19]
  %Inh: 1%
[20]
  %Inh: 32%

## Cc1ccc(NC(=O)c2cccc(C#N)c2)cc1-c1ccc(C(=O)Nc2ccncc2)cc1 [GSK1398463]
[1]
  %Inh: 0%
[2]
  %Inh: 35%
[3]
  %Inh: 0%
[4]
  %Inh: 11%
[5]
  %Inh: 4%
[6]
  %Inh: 0%
[7]
  %Inh: 24%
[8]
  %Inh: 0%
[9]
  %Inh: 0%
[10]
  %Inh: 0%
[11]
  %Inh: 0%
[12]
  %Inh: 0%
[13]
  %Inh: 17%
[14]
  %Inh: 0%
[15]
  %Inh: 10%
[16]
  %Inh: 0%
[17]
  %Inh: 0%
[18]
  %Inh: 4%
[19]
  %Inh: 31%
[20]
  %Inh: 0%

## COc1cc2ncnc(Nc3ccc(OCc4ccccc4Br)c(Cl)c3)c2cc1OC.Cl [GI261590]
[1]
  %Inh: 0%
[2]
  %Inh: 0%
[3]
  %Inh: 0%
[4]
  %Inh: 11%
[5]
  %Inh: 0%
[6]
  %Inh: 17%
[7]
  %Inh: 15%
[8]
  %Inh: 0%
[9]
  %Inh: 29%
[10]
  %Inh: 0%
[11]
  %Inh: 1%
[12]
  %Inh: 11%
[13]
  %Inh: 0%
[14]
  %Inh: 19%
[15]
  %Inh: 13%
[16]
  %Inh: 0%
[17]
  %Inh: 0%
[18]
  %Inh: 98.9%
[19]
  %Inh: 0%
[20]
  %Inh: 0%

## CS(=O)(=O)CCNCc1nc(-c2ccc3ncnc(Nc4ccc(OCc5cccc(F)c5)c(Cl)c4)c3c2)cs1.Cl [GW583340]
[1]
  %Inh: 0%
[2]
  %Inh: 4%
[3]
  %Inh: 0%
[4]
  %Inh: 0%
[5]
  %Inh: 0%
[6]
  %Inh: 0%
[7]
  %Inh: 4%
[8]
  %Inh: 0%
[9]
  %Inh: 0%
[10]
  %Inh: 0%
[11]
  %Inh: 0%
[12]
  %Inh: 0%
[13]
  %Inh: 0%
[14]
  %Inh: 0%
[15]
  %Inh: 0%
[16]
  %Inh: 0%
[17]
  %Inh: 3%
[18]
  %Inh: 57%
[19]
  %Inh: 0%
[20]
  %Inh: 0%

## Nc1nc(-c2ccc3c(N)n[nH]c3c2)cc(N2CCC[C@@H](C(=O)Nc3ccccc3)C2)n1.O=C(O)C(F)(F)F.O=C(O)C(F)(F)F [GSK2288359]
[1]
  %Inh: 0%
[2]
  %Inh: 28%
[3]
  %Inh: 0%
[4]
  %Inh: 0%
[5]
  %Inh: 5%
[6]
  %Inh: 6%
[7]
  %Inh: 0%
[8]
  %Inh: 0%
[9]
  %Inh: 0%
[10]
  %Inh: 0%
[11]
  %Inh: 0%
[12]
  %Inh: 0%
[13]
  %Inh: 0%
[14]
  %Inh: 0%
[15]
  %Inh: 8%
[16]
  %Inh: 3%
[17]
  %Inh: 0%
[18]
  %Inh: 50%
[19]
  %Inh: 8%
[20]
  %Inh: 13%

## Cc1ccc(O)cc1Nc1cc(C(F)(F)F)nc2ccc(-c3ccncc3)cc12 [GW630823]
[1]
  %Inh: 0%
[2]
  %Inh: 0%
[3]
  %Inh: 0%
[4]
  %Inh: 0%
[5]
  %Inh: 0%
[6]
  %Inh: 0%
[7]
  %Inh: 0%
[8]
  %Inh: 0%
[9]
  %Inh: 0%
[10]
  %Inh: 9%
[11]
  %Inh: 0%
[12]
  %Inh: 4%
[13]
  %Inh: 0%
[14]
  %Inh: 0%
[15]
  %Inh: 5%
[16]
  %Inh: 0%
[17]
  %Inh: 0%
[18]
  %Inh: 0%
[19]
  %Inh: 0%
[20]
  %Inh: 0%

## Fc1ccc(Nc2nccc(-c3c(-c4ccc(Cl)cc4)nn4ncccc34)n2)cc1F [GW829058]
[1]
  %Inh: 40%
[2]
  %Inh: 17%
[3]
  %Inh: 34%
[4]
  %Inh: 0%
[5]
  %Inh: 1%
[6]
  %Inh: 6%
[7]
  %Inh: 3%
[8]
  %Inh: 0%
[9]
  %Inh: 16%
[10]
  %Inh: 15%
[11]
  %Inh: 34%
[12]
  %Inh: 25%
[13]
  %Inh: 26%
[14]
  %Inh: 29%
[15]
  %Inh: 42%
[16]
  %Inh: 27%
[17]
  %Inh: 30%
[18]
  %Inh: 14%
[19]
  %Inh: 13%
[20]
  %Inh: 0%

## O=C(Nc1ccccc1)Nc1ccc(Oc2ccc3nccn3n2)cc1
[1]
  %Inh: 9%
[2]
  %Inh: 21%
[3]
  %Inh: 0%
[4]
  %Inh: 0%
[5]
  %Inh: 0%
[6]
  %Inh: 0%
[7]
  %Inh: 0%
[8]
  %Inh: 0%
[9]
  %Inh: 0%
[10]
  %Inh: 0%
[11]
  %Inh: 9%
[12]
  %Inh: 7%
[13]
  %Inh: 0%
[14]
  %Inh: 17%
[15]
  %Inh: 32%
[16]
  %Inh: 0%
[17]
  %Inh: 0%
[18]
  %Inh: 0%
[19]
  %Inh: 0%
[20]
  %Inh: 10%

## COc1ccc(-c2nc3n(c2-c2ccncc2)CCC3)cc1 [SKF-104493]
[1]; 1 µM
  %Inh: 6% and 0%
[2]; 1 µM
  %Inh: 28% and 3%
[3]; 1 µM
  %Inh: 7% and 0%
[4]; 1 µM
  %Inh: 0% and 8%
[5]
  %Inh: 0%
[6]
  %Inh: 0%
[7]; 1 µM
  %Inh: 12% and 9%
[8]; 1 µM
  %Inh: 13% and 10%
[9]
  %Inh: 0%
[10]; 1 µM
  %Inh: 0% and 11%
[11]
  %Inh: 0%
[12]; 1 µM
  %Inh: 17% and 0%
[13]; 1 µM
  %Inh: 49% and 11%
[14]; 1 µM
  %Inh: 0% and 12%
[15]; 1 µM
  %Inh: 29% and 5%
[16]; 1 µM
  %Inh: 1% and 0%
[17]; 1 µM
  %Inh: 67% and 12%
[18]; 1 µM
  %Inh: 24% and 0%
[19]
  %Inh: 0%
[20]; 1 µM
  %Inh: 0% and 15%

## O=C(c1ccc(-c2cc(-c3c[nH]nc3-c3ccccn3)ccn2)cc1)N1CCCC1 [GW792479]
[1]
  %Inh: 11%
[2]
  %Inh: 25%
[3]
  %Inh: 0%
[4]
  %Inh: 0%
[5]
  %Inh: 5%
[6]
  %Inh: 0%
[7]
  %Inh: 0%
[8]
  %Inh: 0%
[9]
  %Inh: 0%
[10]
  %Inh: 4%
[11]
  %Inh: 0%
[12]
  %Inh: 15%
[13]
  %Inh: 12%
[14]
  %Inh: 14%
[15]
  %Inh: 30%
[16]
  %Inh: 20%
[17]
  %Inh: 0%
[18]
  %Inh: 30%
[19]
  %Inh: 0%
[20]
  %Inh: 0%

## Cl.Fc1ccccc1COc1ccc(Nc2ncnc3ccc(-c4nnc(C(F)(F)F)o4)cc23)cc1Cl [GW424170]
[1]
  %Inh: 0%
[2]
  %Inh: 15%
[3]
  %Inh: 0%
[4]
  %Inh: 0%
[5]
  %Inh: 0%
[6]
  %Inh: 0%
[7]
  %Inh: 0%
[8]
  %Inh: 0%
[9]
  %Inh: 0%
[10]
  %Inh: 0%
[11]
  %Inh: 0%
[12]
  %Inh: 0%
[13]
  %Inh: 0%
[14]
  %Inh: 0%
[15]
  %Inh: 0%
[16]
  %Inh: 0%
[17]
  %Inh: 28%
[18]
  %Inh: 10%
[19]
  %Inh: 0%
[20]
  %Inh: 0%

## Cl.c1ccc(Cn2ncc3cc(Nc4ncnc5ccccc45)ccc32)cc1 [GW273749]
[1]
  %Inh: 0%
[2]
  %Inh: 0%
[3]
  %Inh: 0%
[4]
  %Inh: 0%
[5]
  %Inh: 0%
[6]
  %Inh: 0%
[7]
  %Inh: 13%
[8]
  %Inh: 0%
[9]
  %Inh: 0%
[10]
  %Inh: 0%
[11]
  %Inh: 0%
[12]
  %Inh: 0%
[13]
  %Inh: 0%
[14]
  %Inh: 0%
[15]
  %Inh: 7%
[16]
  %Inh: 0%
[17]
  %Inh: 0%
[18]
  %Inh: 99.7%
[19]
  %Inh: 6%
[20]
  %Inh: 0%

## Nc1nc(-c2cccnc2)c(-c2ccnc3ccccc23)s1 [GW684083]
[1]
  %Inh: 0%
[2]
  %Inh: 0%
[3]
  %Inh: 0%
[4]
  %Inh: 0%
[5]
  %Inh: 16%
[6]
  %Inh: 0%
[7]
  %Inh: 14%
[8]
  %Inh: 0%
[9]
  %Inh: 0%
[10]
  %Inh: 0%
[11]
  %Inh: 0%
[12]
  %Inh: 0%
[13]
  %Inh: 22%
[14]
  %Inh: 0%
[15]
  %Inh: 0%
[16]
  %Inh: 0%
[17]
  %Inh: 1%
[18]
  %Inh: 70%
[19]
  %Inh: 0%
[20]
  %Inh: 6%

## Cc1cccc(-c2nc(Nc3ccc4[nH]nnc4c3)c3ccccc3n2)n1 [GW867587]
[1]
  %Inh: 0%
[2]
  %Inh: 0%
[3]
  %Inh: 0%
[4]
  %Inh: 0%
[5]
  %Inh: 0%
[6]
  %Inh: 0%
[7]
  %Inh: 0%
[8]
  %Inh: 0%
[9]
  %Inh: 0%
[10]
  %Inh: 0%
[11]
  %Inh: 18%
[12]
  %Inh: 3%
[13]
  %Inh: 17%
[14]
  %Inh: 7%
[15]
  %Inh: 16%
[16]
  %Inh: 5%
[17]
  %Inh: 0%
[18]
  %Inh: 19%
[19]
  %Inh: 0%
[20]
  %Inh: 0%

## COc1ccc(Nc2nccc(N3CCC(NC(=O)c4cccc(NC(C)=O)c4)C3)n2)cc1 (stereo not drawn) [GSK1379732]
[1]
  %Inh: 0%
[2]
  %Inh: 0%
[3]
  %Inh: 0%
[4]
  %Inh: 0%
[5]
  %Inh: 0%
[6]
  %Inh: 0%
[7]
  %Inh: 0%
[8]
  %Inh: 0%
[9]
  %Inh: 0%
[10]
  %Inh: 0%
[11]
  %Inh: 3%
[12]
  %Inh: 0%
[13]
  %Inh: 42%
[14]
  %Inh: 0%
[15]
  %Inh: 0%
[16]
  %Inh: 0%
[17]
  %Inh: 18%
[18]
  %Inh: 19%
[19]
  %Inh: 0%
[20]
  %Inh: 0%
